Laboratory results taken from the supplement of paper PMC3334620.
Over roughly 33,000 sequences, “E-score (-0.5 to 0.5)” has its median near -0.032; the highest 2% begin near 0.36. This is one part of a sample in which the highest values are shown more often than they occur.

Each sequence was assayed against T1, Sko1 (UniProt Q02100) (assay: PBM E-score (8-mer binding enrichment) (E-score (-0.5 to 0.5)); higher = stronger / more preferred TF binding). Conditions: protein concentration: 200 nM; construct: GST-full length.
T1 sequence: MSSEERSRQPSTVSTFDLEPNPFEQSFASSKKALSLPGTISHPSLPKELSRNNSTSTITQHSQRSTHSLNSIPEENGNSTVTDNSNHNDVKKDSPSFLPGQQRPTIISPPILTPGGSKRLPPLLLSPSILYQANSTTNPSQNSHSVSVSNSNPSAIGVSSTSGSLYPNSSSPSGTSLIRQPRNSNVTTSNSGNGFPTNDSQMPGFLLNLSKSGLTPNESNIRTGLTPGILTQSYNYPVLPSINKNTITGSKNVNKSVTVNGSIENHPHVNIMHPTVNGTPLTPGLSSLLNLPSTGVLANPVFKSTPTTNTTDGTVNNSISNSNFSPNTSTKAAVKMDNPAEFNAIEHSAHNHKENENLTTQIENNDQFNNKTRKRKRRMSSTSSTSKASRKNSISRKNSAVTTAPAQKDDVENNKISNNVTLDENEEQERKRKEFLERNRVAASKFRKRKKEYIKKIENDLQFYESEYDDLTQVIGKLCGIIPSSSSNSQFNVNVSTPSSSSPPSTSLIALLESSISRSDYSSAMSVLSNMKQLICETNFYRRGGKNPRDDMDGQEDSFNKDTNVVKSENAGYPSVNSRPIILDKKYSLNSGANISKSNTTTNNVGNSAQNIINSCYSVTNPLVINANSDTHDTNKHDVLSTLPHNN
In short: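 Bound GST-tagged yeast transcription factors, applied at about 100-200 nM to double-stranded universal all-10-mer Agilent arrays, were detected with fluorescent anti-GST. Scans were normalised with masliner. A modified Wilcoxon-Mann-Whitney statistic, the E-score, was assigned to each ungapped eight-base word pooled with its reverse complement by the Universal PBM Analysis Suite.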

Sequence	PBM E-score
ACCCGTGA	0.0498
AGGCTGCC	-0.341
ATCCGTAC	0.151
CCAAGTGC	-0.285
ACCTGTCC	-0.267
AACACGGC	-0.255
ACGCACAG	0.254
CACTTACG	0.382
ACGTATCC	0.389
TCGTATAA	0.221
GTGGCGCA	0.0382
CTGACGGA	0.0532
GGGCGCTA	-0.0254
AACAGGTT	-0.0299
GTCGAACA	-0.00814
TCCTTGCA	-0.292
TCCCAAAA	-0.048
ACTACGGC	-0.0407
AGACGTAG	0.382
CTGATCGC	-0.0786
CGTCAATC	0.365
GCCGAGAC	-0.218
CCACGTGG	0.177
GATAGTCC	-0.141

Sequence	PBM E-score
ATGTGAGC	-0.00412
ATTCGTCG	0.22
ATGCGTCA	0.467
CTAGAAGA	0.0318
ATACGCAA	0.447
ACCAAGCT	0.0443
TCGCGTAA	0.393
CTCGTCAG	0.176
GCAATGAA	0.128
ACATGACG	0.474
CTCGCAAG	0.0771
CGTCAAAA	0.36
CATCGAGA	0.0586
CATACGAA	0.308
AGTCACAC	-0.0301
TGATTCAA	0.144
AATGACGC	0.478
ACGCACAA	0.262
AGACGTAA	0.447
GTAATGGA	0.402
CTAATGAC	0.299
CGCGGTTA	-0.0722
ATTGCGTA	0.472
AGGTTAAA	-0.104

Sequence	PBM E-score
ACATCCGG	-0.227
CAGGGTCG	-0.241
ACGCCACA	0.234
CTAATCTA	0.0405
ACATCAGT	0.179
ATCACGCC	0.0558
CAAGTCTA	-0.0923
GCGACGCC	-0.0621
CCTGGCGC	-0.133
GCAGCGGC	-0.178
GCCGTCAA	-0.081
AGCATCCA	-0.238
CGCATACA	0.0477
CGTAATGA	0.461
ACATAGGG	-0.181
ATGTACGA	0.143
ATGAATTC	0.0634
CGCCGTGC	-0.189
AGGTACTG	-0.125
ATTCCCGG	-0.0536
AAACGTCG	0.238
AGTAATGC	0.0678
CCTCACCC	-0.148
TCGTGAAA	0.0383

Sequence	PBM E-score
GGGGAGTA	-0.124
AGCGTAAA	0.189
ACACGTGT	0.407
CTAATTGC	0.104
CCGTACAC	-0.0557
CCGCTCCG	-0.269
TGCGCGAA	0.169
CATTGGTC	-0.282
CATCCTGA	0.0812
AACTGGTC	-0.112
AGAACGTG	0.246
CCATGGAG	-0.266
CTCATTAA	0.0254
CACGTCTG	0.23
ACACGCAT	0.219
ATTCCATG	-0.0675
GCGGTCCA	-0.323
TACCCTGA	-0.126
TCCGTACA	0.0313
CACGTGTA	0.399
AACGTCTC	0.111
CGTACGCA	0.332
GCATCATA	0.366
CGTGGGAA	0.00507

Sequence	PBM E-score
TCAACCGA	0.204
TCGTATCA	0.241
AGCGTACG	0.214
ACGCCATC	0.376
ATATCAAC	0.141
CTGTTCGA	-0.13
CACGTTAA	0.244
CCGGCTCA	-0.162
AATACCGG	0.00982
ACGGCTCG	-0.0111
TTACATAA	0.407
CGTAATAA	0.434
CGCTGTGC	-0.202
ACGCAATG	0.399
ACAAGTTG	-0.041
CATGACAC	0.258
AACGTAGC	0.349
GTACGTTA	0.395
ATGTACGG	-0.046
TGACGACA	0.467
AGGACGCA	-0.117
GCGTACCC	-0.00205
CTGGCAAC	-0.23
AACGTCGG	0.182

Sequence	PBM E-score
GAGTAATA	0.183
CCGTCAAC	-0.0749
ACAGAGAG	-0.274
ACGTTTGG	0.296
TCCCGTCA	0.218
CCGTCAGA	-0.0558
AGATTTGA	0.144
ATATTACA	0.175
GTGACATA	0.381
AGACGCAA	0.258
CGAGCACA	-0.00253
CGAATACC	-0.0967
GACATCAA	0.275
CCGTACCC	-0.335
ACGCAACA	0.388
ACGTACAA	0.414
CAGCTGAC	0.0244
AGGTACAG	-0.145
AACTCCAG	-0.205
AGCAAAAC	0.0756
CATGCCTC	0.0373
ACTACGTA	0.484
AACTACGA	0.198
ATATGTCA	0.339

Sequence	PBM E-score
ATACATCC	0.0616
GTCACGGA	0.126
ATAACGCG	0.184
AACTCACA	0.0634
CACACGTC	0.446
AATCGTCA	0.423
GGCACGGA	-0.233
CATACGTA	0.485
AGACGAAA	0.199
GTCATTGA	0.416
CACTTTGG	-0.0531
CGTCGTAG	0.0813
AGGCCGCC	-0.182
GTACGAAC	0.284
ACACGTTA	0.318
ACAACTAG	-0.00944
GGTCACAC	-0.0911
CCAAGCGC	-0.147
GTCGTCAC	0.41
CCGTATAC	0.0259
AAATTGAG	-0.0473
